Drawing on PubChem BioAssay AID1347420 (Sanford-Burnham Center for Chemical Genomics, 2020), this text covers inhibition for 99 compounds.

Structures are written as SMILES. Hit rate of the full screen: of about 1,300 compounds, about 980 (75%) were called active. Another 4% or so got no clear call; they are omitted. The list shows a part of the results. Values without a mark were called inactive.

In this experiment the target is Sulfhydryl oxidase 1 (Homo sapiens) (UniProt O00391). In words: QSOX1 enzyme inhibitors, primary screen, biochemical, HyperBlu H2O2 luminescence, HTS (AID 1347420). Note: values above 100% were filed as inconclusive. The note with it: recombinant QSOX1, HyperBlu H2O2 luminescence; at 12.5 µM; hits give high values; active = any value above zero.
Sulfhydryl oxidase 1 (Homo sapiens), sequence (O00391 whole entry, looked up): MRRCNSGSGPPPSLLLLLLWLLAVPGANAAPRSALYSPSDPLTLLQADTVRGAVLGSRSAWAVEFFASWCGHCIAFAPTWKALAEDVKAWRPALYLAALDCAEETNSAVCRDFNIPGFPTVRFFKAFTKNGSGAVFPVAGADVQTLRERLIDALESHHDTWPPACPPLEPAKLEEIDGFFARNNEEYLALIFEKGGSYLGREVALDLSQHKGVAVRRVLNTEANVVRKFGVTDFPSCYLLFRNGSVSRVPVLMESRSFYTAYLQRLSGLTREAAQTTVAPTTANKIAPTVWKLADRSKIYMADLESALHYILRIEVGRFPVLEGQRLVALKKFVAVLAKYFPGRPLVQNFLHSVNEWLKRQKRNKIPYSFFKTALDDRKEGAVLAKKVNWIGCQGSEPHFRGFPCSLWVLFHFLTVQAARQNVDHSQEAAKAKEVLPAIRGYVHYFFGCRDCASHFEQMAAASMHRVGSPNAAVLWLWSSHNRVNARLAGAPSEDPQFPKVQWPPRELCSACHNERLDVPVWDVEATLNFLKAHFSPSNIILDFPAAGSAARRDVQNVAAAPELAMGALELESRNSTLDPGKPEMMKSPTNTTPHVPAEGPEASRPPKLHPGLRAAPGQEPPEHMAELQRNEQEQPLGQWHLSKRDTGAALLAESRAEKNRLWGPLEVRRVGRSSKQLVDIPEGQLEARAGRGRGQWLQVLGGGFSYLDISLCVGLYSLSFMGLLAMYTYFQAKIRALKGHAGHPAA
On to `O=C(O)C1CN(CCCP(=O)(O)O)CCN1` (centres undefined), for which the inhibition was 37% (active).
The same measure for `CNC(=O)[C@H]1O[C@@H](n2cnc3c(NCc4cccc(I)c4)ncnc32)C(O)[C@H]1O` (some centres undefined): 14% (active).
In the case of `O=S(=O)(c1cccc2c(Cl)cccc12)N1CCCNCC1`, the inhibition is 7.1% (active).
The same measure for `CNC(=O)[C@H]1O[C@@H](n2cnc3c(NCc4ccc(N)cc4)ncnc32)C(O)[C@H]1O` (some centres undefined): 32.2% (active).
The same measure for `c1cnc(N2CCN(Cc3ccc4c(c3)OCO4)CC2)nc1`: -5.6%; for `COC(=O)Nc1nc2ccc(C(=O)c3cccs3)cc2[nH]1`: 12.3% (active).
The same measure for `CC(C)C[C@H](NC(=O)[C@@H](O)[C@H](N)Cc1ccccc1)C(=O)O`: 0.9% (active); for `CC(C)NCC(O)COc1cccc2[nH]ccc12` (centres undefined): 8% (active).
Regarding `O=C1N(c2ccccc2)c2ccccc2C1(Cc1ccncc1)Cc1ccncc1`, the inhibition was 7.6% (active).
With `c1ccc(CN2CCC3(CCCc4ccccc43)CC2)cc1` the figure was -10.4%; with `COc1ccc2c(c1)c(CC(=O)O)c(C)n2Cc1ccc(Cl)cc1`, 5.8% (active); with `CC(C)NCC(O)c1cc(O)cc(O)c1` (centres undefined), 8.3% (active).
With `O=C(/C=C/c1ccc(O)cc1)c1ccc(O)cc1O` the figure was 58.4% (active); with `O[Si](CCCN1CCCCC1)(c1ccc(F)cc1)C1CCCCC1` (centres undefined), 4.4% (active).
As for `Nc1nc(SCc2ccc([N+](=O)[O-])cc2)c2ncn([C@@H]3O[C@H](CO)[C@H](O)C3O)c2n1` (some centres undefined), the inhibition is 33.7% (active).
The same measure for `NC1CONC1=O` (centres undefined): 2.4% (active).
With `Cn1c(=O)c2[nH]cnc2n(C)c1=O` the figure was 20.2% (active).
Turning to `CC(=O)/C=C1\C(=O)N(C)c2ccccc21`, the inhibition was 4.3% (active).
As to `CN(C)c1nc2c(Br)c(Br)c(Br)c(Br)c2[nH]1`, the inhibition was 46.6% (active).
With `CC[C@H](NC(=O)c1c(C)c(-c2ccccc2)nc2ccccc12)c1ccccc1` the figure was 9.3% (active).
Regarding `NC(=O)CNCCC(c1ccccc1)c1ccccc1`, the inhibition was 1.3% (active).
Regarding `C[C@]12CC[C@@H]3c4ccc(O)cc4CC[C@H]3[C@@H]1CC[C@@H]2O`, the inhibition is 24.6% (active).
In the case of `Cc1cccc(C(=O)NCN2CCN(c3ccccc3C#N)CC2)c1`, the inhibition is -17.3%.
With `CCSC(=N)N` the figure was 3% (active); with `NC/C=C\C(=O)O`, 7.5% (active); with `Fc1ccc(C(OCCCc2cnc[nH]2)c2ccc(F)cc2)cc1`, 10.8% (active).
The same measure for `Nc1cc(=O)[nH]c(N)n1`: 11.6% (active); for `CCOC(=O)C(C)(C)Oc1ccc(Cl)cc1`: -1.7%.
With `CCCC(=O)NCCc1c2n(c3ccc(OC)cc13)CCCc1ccccc1-2` the figure was 50.8% (active).
Take `Cc1ccc([N+](=O)[O-])cc1S(=O)(=O)N(C)C`: the inhibition was -9.6%.
As for `O=C(O)/C=C/C(O)c1ccc(Cl)cc1` (centres undefined), the inhibition was -40.2%.
As to `O=C(N[C@@H](Cc1ccccc1)C(=O)CCl)OCc1ccccc1`, the inhibition was 0.2% (active).
With `OC[C@H]1NC[C@@H](O)[C@@H]1O` the figure was 10.5% (active); with `CC12CC3CC(C)(C1)CC(N)(C3)C2`, -1.7%.
The same measure for `O=C(c1ccc(Cl)cc1)N1CCN(c2ccc([N+](=O)[O-])c3ncccc23)CC1`: 24.1% (active); for `CC(C)(C)NCC(O)COc1cccc2[nH]c(=O)[nH]c12` (centres undefined): 14% (active).
With `NC[C@H]1O[C@@H](n2cnc3c(N)ncnc32)[C@H](O)[C@@H]1O` the figure was 16.1% (active).
As to `CN(C)CCC=C1c2ccccc2CCc2ccccc21`, the inhibition was 23.9% (active).
The same measure for `OCc1ccc(-c2nn(Cc3ccccc3)c3ccccc23)o1`: 0.6% (active); for `CC(C)[C@@H]1CC[C@@H](C)C[C@@H]1P(=O)(c1ccccc1)c1ccccc1`: -5.2%.
The same measure for `N[C@@H](Cc1cnc[nH]1)C(=O)O`: -5.8%.
Consider `CC(=O)OCC(=O)[C@@]1(O)CC[C@H]2[C@@H]3CCC4=CC(=O)CC[C@]4(C)[C@H]3C(=O)C[C@@]21C`, for which the inhibition is 6.5% (active).
The same measure for `CCN(CC)CCCC(C)Nc1ccnc2cc(Cl)ccc12` (centres undefined): 4.6% (active); for `Oc1cc(O)c2c(c1)O[C@H](c1ccc(O)c(O)c1)[C@@H](O)C2`: 72.1% (active); for `CCCCCN(CCCCC)C(=O)C(CCC(=O)O)NC(=O)c1ccc(Cl)c(Cl)c1` (centres undefined): 13.5% (active).
The same measure for `N[C@@H](Cc1ccc(F)cc1)C(=O)O`: -2.9%; for `OCCN1CCN(CC/C=C2/c3ccccc3Sc3ccc(C(F)(F)F)cc32)CC1`: 3.4% (active); for `O=C1c2c(O)cc(O)cc2OC(c2ccc(O)c(O)c2)C1O` (centres undefined): 65.2% (active).
For the compound `O=C(O)CCc1ccc(NCc2cccc(Oc3ccccc3)c2)cc1`, the inhibition is 41.7% (active).
The same measure for `OC(CN1CCC(Cc2ccc(F)cc2)CC1)c1ccc(Cl)cc1` (centres undefined): 1.3% (active); for `C[C@H](CS)C(=O)N1CCC[C@H]1C(=O)O`: -8.3%; for `CC(C)(C)NCC(O)COc1nsnc1N1CCOCC1` (centres undefined): 3.8% (active).
As to `COc1cc(OC)c(/C=C2/C(=O)Nc3ccccc32)c(OC)c1`, the inhibition was 44.2% (active).
With `CN1C2CC(OC(=O)[C@H](CO)c3ccccc3)CC1C1OC12` (some centres undefined) the figure was 10.8% (active); with `CC(N)C(=O)OC(C)(C)Cc1ccc(Cl)cc1` (centres undefined), 5.6% (active); with `O=C(c1ccc(OCCCc2cnc[nH]2)cc1)C1CC1`, 8% (active).
The same measure for `OC(CN1CCN(c2cccc(Cl)c2)CC1)C(c1ccccc1)c1ccccc1` (centres undefined): 17.3% (active).
On to `O=c1ccc2c(OCCCCc3ccccc3)c3ccoc3cc2o1`, for which the inhibition is 18.3% (active).
With `COC(=O)C1=C(C)NC(C)=C(C(=O)OC(C)(C)CN(C)CCC(c2ccccc2)c2ccccc2)C1c1cccc([N+](=O)[O-])c1` (centres undefined) the figure was 21.8% (active); with `OCC1O[C@H]([S-])[C@@H](O)C(O)[C@@H]1O.[Au+]` (some centres undefined), 29.5% (active).
Consider `NC(N)=NC(=O)c1nc(Cl)c(N2CCCCCC2)nc1N`, for which the inhibition was 24.3% (active).
With `O=C(O)CN(CCN(CC(=O)O)CC(=O)O)CCN(CC(=O)O)CC(=O)O` the figure was 25.6% (active).
The same measure for `CN1Cc2sccc2C(c2ccc(O)c(O)c2)C1` (centres undefined): 84.1% (active).
With `CCc1ccc2c(-c3cccc(Cl)c3)nc(=O)n(CC)c2n1` the figure was 20% (active); with `O=C(O)c1cccnc1Nc1cccc(C(F)(F)F)c1`, 3.2% (active); with `CC(C)NCC(O)COc1cccc2ccccc12` (centres undefined), 10.3% (active).
Consider `CNC(=O)c1cc2c(cn1)[nH]c1ccccc12`, for which the inhibition is 4.2% (active).
The same measure for `O=C(O)C1CCNCC1`: 1.7% (active); for `C#CC(N)CCC(=O)O` (centres undefined): 13.5% (active).
With `Cc1cccc(C2CN(C)CCc3c2cc(O)c(O)c3Cl)c1` (centres undefined) the figure was 97.2% (active).
Consider `CNCCC(Oc1ccccc1OC)c1ccccc1` (centres undefined), for which the inhibition is 2.8% (active).
The same measure for `CCOC(=O)c1ncn2c1CN(C)C(=O)c1cc(F)ccc1-2`: 11.8% (active); for `O=C(O)c1cc(=O)c2ccccc2[nH]1`: -7.5%.
Take `CCn1nc(C(=O)O)c(=O)c2cc3c(cc21)OCO3`: the inhibition was 0%.
`CC1C(=O)N(C)C(=O)c2nc[nH]c21` (centres undefined): the inhibition is 2.6% (active).
With `COc1ccc(NC(=O)/C=C/c2ccc(Cl)cc2)cc1` the figure was 18% (active); with `CSc1ccc2c(c1)C(N1CCN(C)CC1)Cc1ccccc1S2` (centres undefined), 1.3% (active).
Take `O=C(O)CCC(=O)N1CCCC1C(=O)O` (centres undefined): the inhibition was -11.1%.
With `CSc1nc(N)c2ncn([C@@H]3O[C+](COP(=O)([O-])OP(=O)(O)O)[C@H](O)C3O)c2n1` (some centres undefined) the figure was 26.4% (active); with `CCN(CC)CCOC(=O)c1cc(Cl)c(N)cc1OC`, 7.6% (active); with `Cc1cc(O)c2c(c1)C(=O)c1cc(O)cc(O)c1C2=O`, 17.7% (active).
With `Fc1ccc([C@@H]2CCNC[C@H]2COc2ccc3c(c2)OCO3)cc1` the figure was 15.8% (active).
With `COc1ccccc1N1CCN(CCN(C(=O)c2ccc(I)cc2)c2ccccn2)CC1` the figure was 28.5% (active); with `CCCCCC[C@@H]([C@@H](C)O)n1cnc2c(N)ncnc21`, 7.4% (active).
For `Nc1nc2ccc(Cl)cc2c2nc(-c3ccco3)nn12`, the inhibition was 27.7% (active).
The same measure for `C[C@]12CC[C@@H]3c4ccc(O)cc4CC[C@H]3[C@@H]1CCC2=O`: 22.4% (active).
With `CCCC(CCC)C(=O)O` the figure was 40.8% (active).
With `CC(=O)O[C@]1(C(C)=O)CC[C@H]2[C@@H]3C=C(Cl)C4=CC(=O)[C@@H]5C[C@@H]5[C@]4(C)[C@H]3CC[C@@]21C` the figure was -5.1%; with `CN(C)C(N)=NCCC[C@H](N)C(=O)O`, -1.4%.
Regarding `C=C1N=C(N=NC2=C(S(=O)(=O)[O-])[C+]=C(S(=O)(=O)[O-])[C+]=C2)[C+](COP(=O)([O-])O)C(C=O)=C1O`, the inhibition is 6.1% (active).
As for `CCn1cc(C(=O)O)c(=O)c2ccc(C)nc21`, the inhibition is 10.1% (active).
With `N[C@H](CCCP(=O)(O)O)C(=O)O` the figure was 13.7% (active).
With `Cc1ccc(S(=O)(=O)N[C@@H](Cc2ccccc2)C(=O)CCl)cc1` the figure was 4% (active); with `CN1C2CCC1CC(OC(=O)C(CO)c1ccccc1)C2` (centres undefined), 0.4% (active).
As to `CC1=C(/C=C/C(C)=C/C=C/C(C)=C/C(=O)Nc2ccc(O)cc2)C(C)(C)CCC1`, the inhibition was 29.7% (active).
For the compound `COc1cc(Cc2cnc(N)nc2N)cc(OC)c1OC`, the inhibition was -13.7%.
The same measure for `O=C(CCNNC(=O)c1ccncc1)NCc1ccccc1`: 0.1% (active); for `O=C(Nc1nc2ccccc2n1CCN1CCOCC1)c1cccc([N+](=O)[O-])c1`: -17.8%.
The same measure for `OC(CCN1CCCCC1)(c1ccccc1)C1CC2C=CC1C2` (centres undefined): 8.3% (active).

The term inhibition denotes the relative decrease from the control value, in per cent.
